# Measurements taken from PubChem BioAssay AID2314 (National Center for Advancing Translational Sciences (NCATS), 2010).
# The whole screen tested about 300,000 compounds, of which about 37,000 (12%) were called active. Rule as the data show it: active = max response mostly above about 13% (no sharp cut-off); inactive = mostly below about 14%. The entries come from a sample that favours actives as a whole.
# Test: Cycloheximide Counterscreen for Small Molecule Inhibitors of Shiga Toxin; also: read at 38.3 µM for the half of the compounds with a filed dose; 0% is about no effect
# Details: cell reporter, cycloheximide protein synthesis inhibition counterscreen; active compounds read high
row,Compound,max response
1,O=C(COC(=O)/C(=C/c1cccs1)c1cccs1)NCc1ccccc1Cl,-3.92% (inactive)
2,Fc1ccc(-c2ccc(CNCc3ccccn3)o2)cc1Cl,11.4% (inactive)
3,COc1ccc(CCNC(=O)CCn2c(=O)c3ccccc3n(CC(=O)NCC3CCCO3)c2=O)cc1OC (centres undefined),11% (inactive)
4,CCOc1ccc(CCNC(=O)C(CC)n2nc(C)n3c(cc4sccc43)c2=O)cc1OCC (centres undefined),-1.8% (inactive)
5,O=C(/C=C/c1ccc(N2CCOCC2)cc1)c1ccccc1,46.4% (active)
6,C/C(=N/NC(=O)c1ccc(NC(=O)c2ccc(F)cc2)cc1)c1ccccc1,11% (inactive)
7,COCCc1nn2c(=O)cc(COC(=O)c3cc(OC)c(OC)c(OC)c3)nc2s1,3.56% (inactive)
8,COc1ccc(-c2nc3ccccc3n2CCC(C)C)cc1OC,-2.09% (inactive)
9,O=C(O)C1=NN(c2c(F)c(F)cc(F)c2F)C(=O)CC1,-4.21% (inactive)
10,O=C(NCCCn1ccnc1)c1cc2c(s1)CCCC2,-2.62% (inactive)
11,CN(CC(=O)Nc1ccccc1[N+](=O)[O-])Cc1ccc(Br)cc1,7.65% (inactive)
12,CC(=O)C1=C(O)C(=O)N(c2ccc(S(N)(=O)=O)cc2)C1c1ccccc1F (centres undefined),-0.999% (inactive)
13,O=C(c1cccs1)N1CCN(C(=O)N2CCOCC2)CC1,-2.36% (inactive)
14,O=C(Nc1nnc(C2CC2)s1)c1ccccn1,34.9% (active)
15,Cc1cc(O)c(C(=O)/C=C/c2c(F)c(F)c(F)c(F)c2F)c(=O)o1,35.8% (active)
16,CCCOc1ccc(CNC(=O)C2CCN(c3nn4c(=O)cc(C)nc4s3)CC2)cc1,-3.96% (inactive)
17,CC(=NC1CCN(Cc2ccccc2)CC1)c1c(O)[nH]c(=O)[nH]c1=O,-1.74% (inactive)
18,CCOC(=O)N1CCN(C(=O)c2ccccc2N(Cc2ccccc2)S(=O)(=O)c2ccc(OC)cc2)CC1,-5.35% (inactive)
19,Cc1cccc(-c2nc3ccc(C(=O)NCCN4CCN(C)CC4)cc3nc2-c2cccc(C)c2)c1,-13.3% (inactive)
20,CC(C)c1ccc(C2C(C(=O)c3ccco3)=C(O)C(=O)N2CC2CCCO2)cc1 (centres undefined),10.1% (inactive)
21,Cc1cc(/C=N/NC(=O)CC2(C)OCCO2)c(C)n1-c1ccc(Cl)c(Cl)c1,-1.92% (inactive)
22,Cc1ccc(S(=O)(=O)Cc2cc(-c3ccc(Cl)cc3)no2)cc1,0.779% (inactive)
23,CCNc1c(NS(=O)(=O)c2ccc(C3CCCCC3)cc2)c(=O)oc2ccccc12,-5.65% (inactive)
24,C=CCOc1cccc(C2NC(=O)c3ccccc3O2)c1 (centres undefined),11.8% (inactive)

row,Compound,max response
1,CCC(=O)NC(Nc1nc2ccc(C)cc2s1)(C(=O)OC)C(F)(F)F (centres undefined),1.01% (inactive)
2,COc1ccc(CCNC(=O)c2ccc(CS(=O)(=O)c3ccc(Br)cc3)o2)cc1OC,10.1% (inactive)
3,CC(C)C(=O)N1CCC2(CC1)Oc1ccc(F)cc1C(=O)C21CC(c2ccccc2)=NO1 (centres undefined),-2.77% (inactive)
4,Cc1cc2c(s1)c1cnn(Cc3c(F)cccc3Cl)c(=O)c1n2C,4.69% (inactive)
5,Cc1cccc(N2C(=O)NC(=O)/C(=C\c3cnn(-c4ccccc4)c3)C2=O)c1,25.1% (active)
6,Cc1ccc(S(=O)(=O)N(C)C)cc1NC(=O)c1n[nH]c(=O)c2ccccc12,-4.46% (inactive)
7,CC(CC(=O)Nc1ccc(F)cc1F)S(=O)(=O)c1ccc2c(c1)NC(=O)CO2 (centres undefined),2.18% (inactive)
8,COc1ccc(-c2nc(CS(=O)CC(=O)NCc3ccccc3)c(C)o2)cc1OC (centres undefined),4.98% (inactive)
9,c1ccc(COc2ccccc2CNCc2cccnc2)cc1,2.03% (inactive)
10,COC(CNC(=O)c1ccc2c(c1)ncn2-c1cc(C)cc(C)c1)OC,-5.14% (inactive)
11,CCC(CC)COC(=O)C1=C(C)NC(=O)NC1c1ccc([N+](=O)[O-])cc1 (centres undefined),-4.34% (inactive)
12,CS(=O)(=O)Nc1cccc(-c2cn3ccccc3n2)c1,19.3% (active)
13,COc1ccc(NC(=O)c2cccc(NC(=O)c3ccco3)c2)c(OC)c1,-3.4% (inactive)
14,CC(=O)c1ccc(NC(=O)Nc2ccc([N+](=O)[O-])cc2C)cc1,-0.717% (inactive)
15,O=C(COC(=O)c1cccs1)NCc1cccs1,16.3% (active)
16,COc1ccc(C(=O)Cc2cnn(-c3ccccc3)c2)c(O)c1,39.4% (active)
17,COc1cccc(CNC(=O)C2CCCN(S(=O)(=O)N3CC(C)CC(C)C3)C2)c1 (centres undefined),3.03% (inactive)
18,CC(NC(=O)CNC(=O)Cc1cccc2ccccc12)c1ccc(S(N)(=O)=O)cc1 (centres undefined),4.99% (inactive)
19,N#CC1=C(N)Oc2c(sc3ccccc23)C1c1ccco1 (centres undefined),28.9% (active)
20,Cc1cc2c(cc1C)[n+](C)cn2CC(O)COCC1CC=CCC1 (centres undefined),-1.8% (inactive)
21,O=C1CSC(c2ccccc2)N1c1nc(-c2ccc(Cl)cc2Cl)cs1 (centres undefined),-1.24% (inactive)
22,CC(C)C(=O)N1c2ccccc2NC2=C(C(=O)CCC2)C1c1ccc(N(C)C)cc1 (centres undefined),21.8% (active)
23,COc1ccc(NC(=S)N2CCC(NC(=O)c3cccc(F)c3)CC2)cc1,-5.6% (inactive)
24,CC1CCN(C(=O)CCc2nnc3ccc(NCc4ccco4)nn23)CC1,-0.588% (inactive)

row,Compound,max response
1,O=C(O)c1ccccc1C(=O)NC1=NN(c2ccccc2)CC1,-1.86% (inactive)
2,CCCCCOC(=O)NCCOC(=O)Nc1ccc(C(=O)OCC)cc1,-1.37% (inactive)
3,Cc1ccccc1C(=O)Nc1ccccc1NC(=O)c1ccccc1C,-4.55% (inactive)
4,O=C(NCCc1ccccc1)C1CCC(Cn2c(=O)c3ccccc3n(Cc3cccnc3)c2=O)CC1 (centres undefined),-1.63% (inactive)
5,COc1ccc(/C=C/C(=O)NC(=S)N2CCCC(C(N)=O)C2)cc1 (centres undefined),12.7% (inactive)
6,NC(=O)C1=C[C@@H](c2csc3ccccc23)C[C@@H](OCc2ccc(CO)cc2)O1,-2.5% (inactive)
7,Cc1ccc(CN2CCNC(=O)C2CC(=O)NCc2csc(C(C)C)n2)cc1 (centres undefined),-3.12% (inactive)
8,CSCCC(NC(=O)COc1ccccc1)C(=O)Nc1ccc(C)cc1 (centres undefined),4.05% (inactive)
9,C=CCn1c(CCNC(=O)c2cccs2)n[nH]c1=S,2.82% (inactive)
10,COc1ccc(S(=O)(=O)n2cnc3ccccc32)c(C)c1,8.08% (inactive)
11,COC(=O)c1c(CCl)noc1C(=O)NC(C)C,-0.666% (inactive)
12,Cc1ncc(CC(=O)n2cc(C(=O)c3cc(Cl)ccc3O)cn2)s1,11.2% (inactive)
13,COc1ccc(CN2CCN(C(=O)CCC(=O)Nc3nnc(C(C)C)s3)CC2)cc1F,-9.15% (inactive)
14,Cc1onc(-c2ccc(Cl)cc2)c1-c1ccnn1S(=O)(=O)c1ccc(Cl)cc1,9.73% (inactive)
15,COc1ccc(NC(=O)CCN2CCCC2)c(OC)c1,-1.44% (inactive)
16,O=C(NCc1cccc(C(F)(F)F)c1)c1cccc(S(=O)(=O)N2CCN(Cc3ccccc3)CC2)c1,-5.35% (inactive)
17,CC1(c2ccc3ccccc3c2)NC(=O)NC1=O (centres undefined),1.06% (inactive)
18,CC1(C)CC(N2CCN(C(c3ccccc3)c3ccccc3)CC2)=CC(=[N+]2CCCCC2)C1,-1.68% (inactive)
19,COc1ccc(/C=C/C(=O)c2cc(Br)ccc(=O)c2O)cc1,-1.31% (inactive)
20,Cc1cc(=O)oc2c(C)c(OCC(=O)NCCc3ccc(S(N)(=O)=O)cc3)ccc12,-1.87% (inactive)
21,CC(C)COC(=O)c1ccc(NC(=O)C2C3C=CC(C3)C2C(=O)O)cc1 (centres undefined),29% (active)
22,O=C(CC1Nc2ccccc2NC1=O)Nc1ccccc1NC(=O)CC1Nc2ccccc2NC1=O (centres undefined),34.5% (active)
23,O=c1onc(-c2c(F)cccc2F)n1-c1ccccc1Cl,-4.66% (inactive)
24,S=c1[nH]nc(-c2cccs2)n1/N=C/c1cccs1,8.89% (inactive)

row,Compound,max response
1,CC(C)c1ccc(Nc2nnc(SCC(=O)c3nnc(-c4ccccc4)o3)s2)cc1,23.6% (active)
2,COC(=O)c1ccccc1NC(=O)C1CCN(S(=O)(=O)c2cc(OC)ccc2OC)CC1,-2.41% (inactive)
3,Cc1ccc(C(=O)N/C(=C\c2cccs2)C(=O)NCCc2ccccn2)cc1C,31.4% (active)
4,CC(C)Oc1ccc(CC(=O)NNC(=S)Nc2ccc(Br)cc2)cc1,-3.17% (inactive)
5,O=C(Nc1ccc(N2CCOCC2)cc1)c1ccc(-c2ccccc2[N+](=O)[O-])o1,21.5% (inactive)
6,O=C(COC(=O)c1c2c(nc3ccccc13)CCCC2)c1ccc(Br)s1,25% (active)
7,Cc1[nH]c2ccccc2c1/C=N\NC(=O)Cn1nnc(-c2ccccc2)n1,-0.477% (inactive)
8,Cc1cc(-n2nc(C)cc2C)n2nc(C)c(-c3ccccc3)c2n1,-1.22% (inactive)
9,CCOc1ccc(C(=O)Nc2ccncc2)cc1,23.7% (active)
10,O=[N+]([O-])c1ccc(O)c(/C=N/Nc2ccccc2[N+](=O)[O-])c1,15.6% (active)
11,CN(CC(=O)O)S(=O)(=O)c1ccc2oc3ccccc3c2c1,1.18% (inactive)
12,Cc1nnc(SCc2cccc(Cl)c2)n(N)c1=O,8.39% (inactive)
13,CCOC(=O)c1ccc(COC(=O)c2cc(=O)[nH]c3ccccc23)o1,-2.02% (inactive)
14,Cc1nnc(NC(=O)C(c2ccccc2)c2ccccc2)s1,-6.29% (inactive)
15,COc1ccccc1-c1nnc(NC(=O)c2cccc(N3C(=O)CCC3=O)c2)o1,-0.976% (inactive)
16,Cc1ccc(-c2nnc(CN3CCN(C)CC3)o2)cc1,11.1% (inactive)
17,O=C(NCCc1csc(-c2ccccc2)n1)c1ccccc1F,17.6% (active)
18,CCOc1ccccc1/C=N/NC(=O)CNC(=O)COc1ccccc1,8.7% (inactive)
19,O=c1c2cc(Br)ccc2nc(-c2cccc(Cl)c2)n1O,-6.07% (inactive)
20,Cc1ccc(C(C)(C)C)c(OCCCCN2CCCC2)c1,-1.44% (inactive)
21,CCN(CC(=O)NCC(=O)Nc1cccc(C)c1C)Cc1ccccc1,-0.652% (inactive)
22,CCOC(=O)Cn1c(O)c(N=NC(=O)CNC(=O)Cc2ccccc2)c2ccccc21,5.93% (inactive)
